The record followed here is PubChem BioAssay AID2540 (Sanford-Burnham Center for Chemical Genomics, 2010).

As a reminder, the inhibition is the change of the read-out against control, counted positive when it falls.

Out of some 330,000 compounds screened, about 4,100 (1.2%) were called active. Shown is part of a subset that was picked to be rich in actives. Values without a mark were called inactive. No stated cut-off is given here; in the data, active means inhibition above about 50%; inactive means the rest.

Chain of Sentrin-specific protease 8 (Homo sapiens) (Q96LD8 whole entry, looked up): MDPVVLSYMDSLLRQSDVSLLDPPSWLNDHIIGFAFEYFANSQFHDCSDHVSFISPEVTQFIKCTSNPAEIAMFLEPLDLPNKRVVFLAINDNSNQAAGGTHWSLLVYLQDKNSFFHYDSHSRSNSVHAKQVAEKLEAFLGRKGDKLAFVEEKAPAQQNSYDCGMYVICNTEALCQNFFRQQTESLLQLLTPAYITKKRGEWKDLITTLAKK

This experiment has as its target Sentrin-specific protease 8 (Homo sapiens) (UniProt Q96LD8). The experiment in a line: blockers of human SENP8 peptidase activity – biochemical, luminescence, primary screen (AID 2540). The note with it: purified SENP8, Z-RLRGG-aminoluciferin cleavage, at 10 µM, active compounds read high.
On to `Cc1c(C(=O)N(C)CCc2cnn(C)c2)oc2c(F)cccc12`, for which the inhibition was 3.74%.

As to `O=C(Nc1ccc2oc(-c3ccc4ccccc4c3)nc2c1)c1cccs1`, the inhibition is 5.01%. `COc1ccccc1C(=O)Nc1ccc(NC(=O)c2ccco2)c(C)c1`: the inhibition is 42.6%.

As to `O=C(CSc1nc2ncccc2[nH]1)Nc1ccc2c(c1)OCCO2`, the inhibition is -1.02%. The same measure for `O=C(Nc1sc2c(c1-c1nc3ccccc3[nH]1)CCCC2)C1CC1`: -0.363%.

With `O=C(NN=Cc1ccc(N2CCOCC2)cc1)c1cc2ccccc2cc1O`, the inhibition was -1.63%. As for `O=C(Nc1cc(Cl)ccc1N1CCOCC1)c1ccc(N2CCCC2=O)cc1`, the inhibition was 6.24%. The same measure for `O=C(O)c1cc(S(=O)(=O)N(Cc2ccccc2)c2ccccc2)ccc1Cl`: 3.75%; for `NC(=O)c1ccc(Nc2ccc3c(c2)CCC3)c([N+](=O)[O-])c1`: -12.7%.

As for `CC1(C)C2CC=C(/C=N/NC(=O)c3ccc(Cl)cc3)C1C2` (stereo not given), the inhibition was -0.62%. The same measure for `Cc1cccc(NC(=O)Nc2ccc3c(c2)OCO3)n1`: 13.3%; for `N#Cc1ccc(OCc2nnc(-c3ccc([N+](=O)[O-])cc3)o2)cc1`: 7.85%; for `O=C(Cn1c(=S)nc2ccccn21)N1CCc2ccccc2C1`: 0.682%. The same measure for `COC(=O)CSc1ncnc2c1cnn2-c1ccc(C)cc1C`: 6.59%; for `Cc1cc(O)cc(O)c1C(=O)Cc1cnn(-c2ccccc2)c1`: -5.32%; for `Oc1ccccc1-c1cc(-c2ccc(Cl)cc2)n[nH]1`: 89.8% (active). The figure for `C(=N\Nc1ccc2ccccc2n1)/c1ccc2c(c1)OCO2` is 93.1% (active); for `Cn1cccc1Cc1nnc(SCC(=O)NCc2ccc3c(c2)OCO3)n1CCc1ccccc1` it is 2.69%.

On to `NNC(=O)c1cnn(-c2ccccc2)c1C(F)(F)F`, for which the inhibition was -1.96%. The figure for `COC(=O)c1ccc(NCC(=O)c2ccccc2)cc1` is 92.3% (active); for `CC(C)(C)OC(=O)C[C@@H]1C/C=C\C[C@H](CC(=O)N[C@@H](CO)Cc2ccccc2)C(=O)N[C@H](Cc2ccccc2)COC1=O` it is -7.09%.

Turning to `CCN(CC)CCOc1ccc2c(c1)C(=NNC(=O)c1ccccn1)c1cc(OCCN(CC)CC)ccc1-2`, the inhibition is -1.52%. The same measure for `Cn1ncc(Br)c1C(=O)NCc1cccs1`: -2.84%; for `CCC(C)(C)NC(=O)C(c1ccc(O)cc1)N(Cc1ccco1)C(=O)CCC(=O)Nc1ccccn1` (stereo not given): -6.41%; for `CCCCN1Cc2c(nc3cc(-c4ccccc4)[nH]n3c2=O)C1=O`: 1.85%.
